By viability is commonly meant a read-out of living cells in per cent, often relative to untreated cells. A word on the inhibition: it is the relative decrease from the control value, in per cent.

Experiment [1] can be described thus: sensitizers of A549 cells to miR-34 induction, primary screen, imaging, A549 dox-inducible miR-34, nuclei and caspase counts (AID 1347080;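 active means compounds whose cell count with miR-34 switched on is under 0.7 times the count with it off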). To be noted: A549 miR-34 inducible, Hoechst nuclei count, 48 h.
A short description of experiment [2]: phospholipid biosynthesis inhibitors in animal cells, primary screen, cell-based, LOPAC library, screen 4 (AID 1347384). To be noted: phospholipid biosynthesis inhibition screen, at 10 µM.
Experiment [3] in a line: viability rescue of complex I mutant cybrids, primary screen, cell-based, galactose medium, ATP luminescence (AID 1645843;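 active means z-score of at least 1.8 in each of two replicates, scored against plate mean and spread of sample wells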;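 further: positive z means more ATP and so rescue of galactose-driven cybrid death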). To be noted: complex I mutant cybrid cells, 72 h, stronger effect = higher value.
Experiment [4] can be described thus: circadian clock period modulators, cell-based, LOPAC library, luminescence reporter (AID 2774).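 Further: values are relative to mean of DMSO wells on each plate.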 To be noted: circadian reporter cells, at 7 µM, actives lie on both sides.
Experiment [5] is described as follows: liver-stage malaria parasite growth inhibition, primary screen, cell-based, HepG2, luciferase luminescence, HepG2 viability (AID 624349; in the data active means parasite load remaining mostly below about 12%, no sharp cut-off; inactive means mostly above about 10%;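 further: 100% = mean of DMSO negative control wells on the same plate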). To be noted: P. berghei liver stage in HepG2, luciferase luminescence, concentration not given here; parasite load remaining: stronger effect = lower value; viability: measured here: HepG2 viability without parasites.
The subject of experiment [6] is Hepatitis C virus NS3 helicase. The experiment can be described thus: HCV NS3 helicase inhibitors, primary screen, biochemical, fluorescence polarization, LOPAC1280 library (AID 687035; in the data active means inhibition above about 37%). To be noted: Purified HCV NS3 helicase, Cy5-dT15 ssDNA binding fluorescence polarization; stronger effect = higher value; concentration not given here. A general note: In fluorescence polarisation assays a small probe gives low polarisation when free and higher when bound to something large.

Experiment [7] is described as follows: Cy5 fluorescence quenching or enhancement artefacts, artefact control for HCV NS3 helicase inhibitor project, biochemical, LOPAC1280 (AID 687037). To be noted: Cy5-DNA-NS3h complex fluorescence interference counterscreen.
Experiment [8] in a line: modifiers of HSF1 nuclear foci, imaging, Selleck Cancer Library (AID 1347162; in the data active means plate-normalised HSF1 focus index below about 0.46). To be noted: human cells, at 10 µM; SSMD: measured here: HSF1 foci SSMD mean; cell count: measured here: cell number; plate-normalised HSF1 focus index: stronger effect = lower value.
The nature of experiment [9]: hESC survival regulators, cell-based (AID 493140).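 Further: cells exposed to compounds for four days before counting.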 To be noted: human embryonic stem cell survival screen; stronger effect = higher value.
Experiment [10] is described as follows: inhibitors of Cryptococcus chitosan production, flow cytometry, Cibacron Brilliant Red staining (AID 1347148).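 Further: compound exposure lasted three days at 37 degrees C.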 To be noted: Cryptococcus neoformans chitosan, stronger effect = lower value; at 10 µM unless noted.
A short description of experiment [11]: survival rescue of mitochondrial mutant cells in low glucose, primary screen, MELAS cybrids, Rieske KO mouse fibroblasts, CellTiter-Glo (AID 1508586;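 active means mean z-score across replicates of 1.96 or higher in either the MELAS or the Rieske mutant cell line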;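 further: z relative to plate mean and SD of compound and empty wells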). Background: ATP-based viability assays read luminescence as a measure of living cells.
For experiment [12], the target named is NAD(+) hydrolase SARM1 (Homo sapiens) (UniProt Q6SZW1). The experiment can be described thus: SARM1 TIR NADase inhibitors, cell lysate, NAD-Glo luminescence (AID 1508614;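 active means compound whose remaining NAD level is above about 45 nM, limit read from the data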). To be noted: SAM-TIR HEK293T lysate NADase, at 1 µM, stronger effect = higher value.
Sequence of NAD(+) hydrolase SARM1 (Homo sapiens) (Q6SZW1 whole entry, looked up): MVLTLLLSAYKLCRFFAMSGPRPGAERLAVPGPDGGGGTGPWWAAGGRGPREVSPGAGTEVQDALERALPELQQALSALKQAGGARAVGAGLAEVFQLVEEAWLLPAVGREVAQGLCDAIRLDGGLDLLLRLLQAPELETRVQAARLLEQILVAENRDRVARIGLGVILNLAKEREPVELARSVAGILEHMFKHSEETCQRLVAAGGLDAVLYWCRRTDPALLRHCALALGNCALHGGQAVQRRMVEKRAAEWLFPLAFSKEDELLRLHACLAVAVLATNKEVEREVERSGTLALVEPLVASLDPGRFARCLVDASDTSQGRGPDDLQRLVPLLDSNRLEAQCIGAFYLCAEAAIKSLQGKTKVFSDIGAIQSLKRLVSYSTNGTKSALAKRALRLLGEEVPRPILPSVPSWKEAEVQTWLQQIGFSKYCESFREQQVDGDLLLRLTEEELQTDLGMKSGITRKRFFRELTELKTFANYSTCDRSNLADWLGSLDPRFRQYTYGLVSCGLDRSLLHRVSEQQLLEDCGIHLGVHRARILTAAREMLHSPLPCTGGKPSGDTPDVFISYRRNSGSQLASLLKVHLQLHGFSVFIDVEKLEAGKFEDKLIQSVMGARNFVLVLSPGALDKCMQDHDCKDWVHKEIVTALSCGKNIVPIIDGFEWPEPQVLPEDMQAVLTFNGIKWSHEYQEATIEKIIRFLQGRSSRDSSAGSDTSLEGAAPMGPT
[13] abbreviates: stronger effect = lower value, cell number ratio, induced over uninduced.
[14] abbreviates: measured here: relative caspase fold change +Dox/-Dox.
Setting [15] is: measured here: total cells with miR-34 induction, stronger effect = lower value.
Setting [16] is: measured here: total cells without miR-34 induction.

The source made the active and inactive calls. Unless noted, how the calls were made is not given here.

As to `COc1cc(OC)cc(-c2cc3cnc(N)nc3nc2NC(=O)NC(C)(C)C)c1`, the fold change is 1.04 (inactive) in experiment [1] (setting [13]) and 2.01 in experiment [1] (setting [14]). Further, the cell count in experiment [1] (setting [15]) came out at 4510; in experiment [1] (setting [16]) it was 4320. The compound was called inactive in experiment [2]. Moreover, the z-score in experiment [3] was 0.34 (inactive).
Turning to `Nc1ncnc2c1c(-c1ccc(Oc3ccccc3)cc1)cn2C1CCCC1`, the period change in experiment [4] is 0.07 h (inactive). Moreover, the parasite load remaining in experiment [5] is 28.7% (inactive). The viability in experiment [5] stood at 78.8%. Further, in experiment [6], the inhibition is 2% (inactive). Besides, in [7], the fluorescence ratio (interference) was 1 (inactive). The fold change in experiment [1] (setting [13]) was 1.28 (inactive); in [1] (setting [14]), 0.999. Also, the cell count is 4440 in [1] (setting [15]), 3470 in [1] (setting [16]) and 6750 in experiment [8]. Also, the SSMD in experiment [8] was -0.154. In addition, in [8], the plate-normalised HSF1 focus index was 0.99 (inactive). The compound was called inactive in experiment [2]. Also, in [3], the z-score is -1.02 (inactive).
Take `CC[C@H]1OC(=O)[C@H](C)[C@@H](O[C@H]2C[C@@](C)(OC)[C@@H](O)[C@H](C)O2)[C@H](C)[C@@H](O[C@@H]2O[C@H](C)C[C@H](NC)[C@H]2O)[C@](C)(O)C[C@@H](C)CN(C)[C@H](C)[C@@H](O)[C@]1(C)O`: the results for the fold change in experiment [1] (setting [13]) and in experiment [1] (setting [14]) were 1.02 (inactive) and 1.41, respectively. Besides, the cell count in [1] (setting [15]) turned out to be 10700; in experiment [1] (setting [16]) it was 10400. Further, the compound was classed as inactive in [2]. Further, the z-score in [3] was 0.37 (inactive).
Regarding `CCCCCCCCCCCCCCCCCCN(CCCCCCCCCCCCCCCCCC)CCCN(CCO)CCO`, the fold change in experiment [1] (setting [13]) was 0.981 (inactive); in experiment [1] (setting [14]), 1.42. Moreover, the cell count is 10100 in experiment [1] (setting [15]) and 10300 in experiment [1] (setting [16]). In [2], the outcome was inactive. Also, the z-score in experiment [3] is 0.39 (inactive).
`NC(N)=NCCNS(=O)(=O)c1cccc2cnccc12`: the survival in [9] was 124 (inactive). Further, the parasite load remaining in [5] was 46.9% (inactive). Also, the viability in experiment [5] stood at 111%. For the same compound, the results for the fold change in experiment [1] (setting [13]) and in experiment [1] (setting [14]) were 0.914 (inactive) and 0.868, respectively. For the same compound, the results for the cell count in experiment [1] (setting [15]) and in experiment [1] (setting [16]) were 2220 and 2430, respectively. In experiment [10], the fold fluorescence was 3.91 [at 170.4 µM] (inactive).
Consider `CCCC(=O)O`, for which the fold change in experiment [1] (setting [13]) was 0.924 (inactive); in experiment [1] (setting [14]), 0.39. Moreover, the cell count in experiment [1] (setting [15]) was 4770; in experiment [1] (setting [16]), 5160; in [8] it was 7190. This compound also came in with an SSMD in experiment [8] of 1.8. In addition, the plate-normalised HSF1 focus index in experiment [8] was 1.11 (inactive).
In the case of `O=C1Nc2ccc(I)cc2C1=Cc1cc(Br)c(O)c(Br)c1`, the inhibition in [6] was -1% (inactive). Also, the fluorescence ratio (interference) in experiment [7] is 1 (inactive). Moreover, the fold change in experiment [1] (setting [13]) was 1.04 (inactive); in experiment [1] (setting [14]) it was 0.568. Further, the values for the cell count in experiment [1] (setting [15]) and in [1] (setting [16]) were 7930 and 7600, respectively. Further, the call in experiment [2] was inactive. In addition, the z-score is -0.141 (inactive) in [11] (MELAS cybrid survival, CellTiter-Glo 48 h, stronger effect = higher value) and -0.283 in [11] (Rieske KO mouse fibroblast survival, CellTiter-Glo 72 h).
For `CCCCCCCCCCOCCC(=O)O`, in experiment [9], the survival is 53.3 (inactive). Further, the results for the fold change in [1] (setting [13]) and in [1] (setting [14]) were 0.905 (inactive) and 1.29, respectively. Besides, the cell count in [1] (setting [15]) is 5410; in experiment [1] (setting [16]) it was 5970. Further, the fold fluorescence in experiment [10] is 6.36 (inactive).
As for `COc1ccccc1CN[C@@H]1CCCN[C@@H]1c1ccccc1`, the fold change in [1] (setting [13]) is 0.967 (inactive); in experiment [1] (setting [14]) it was 1.32. Further, the values for the cell count in experiment [1] (setting [15]) and in [1] (setting [16]) were 9540 and 9860, respectively. The compound was classed as inactive in experiment [2]. Moreover, in experiment [3], the z-score is -0.42 (inactive).
Consider `CCOC(=O)[C@H](CCc1ccccc1)N[C@@H](C)C(=O)N1[C@H](C(=O)O)C[C@H]2CCCC[C@@H]21`, for which the inhibition in experiment [6] was -4% (inactive). Besides, the fluorescence ratio (interference) in experiment [7] is 1 (inactive). The fold change was 1.13 (inactive) in experiment [1] (setting [13]) and 0.831 in [1] (setting [14]). For the same compound, the cell count in experiment [1] (setting [15]) was determined as 11100; in experiment [1] (setting [16]) it was 9850. Besides, the compound was called inactive in experiment [2]. In [12], the remaining NAD is 10 nM (inactive). Also, the z-score in experiment [3] is 0.51 (inactive).

The values are drawn from PubChem BioAssay.
